Measured values reported in PubChem BioAssay (EPA / NIEHS).
Activity calls are given as the source filed them. How the source made its calls: active means hit-call score of the fitted dose curve at least 0.9, where 1 is the maximum; inactive means score below 0.9.

Assay: CCTE_Mundy_HCI_Cortical_Synap_Neur_Matur_NeuriteSpotCountPerNeuriteLength: CCTE's Synaptogenesis and Neurite Maturation Assay in rat cortical cells for Neurite Spot Count per Neurite Length, Mundy Lab (AID 2284210)
Procedure: CCTE_Mundy_HCI_Cortical_Synap&Neurite_Matur is a multiplexed, cell-based-readout assay that uses rat primary cortical cells with measurements taken at 288.33 hours after chemical dosing in a microplate: 96-well plate.CCTE_Mundy_HCI_Cortical_Synap_Neur_Matur_NeuriteSpotCountPerNeuriteLength is one of eight components of the CCTE_Mundy_HCI_Cortical_Synap&Neurite_Matur assay. It measures synaptogenesis and neurite maturation related to number of neurite-associated synapses (synaptophysin puncta) per unit length of neurite using High Content Imaging of fluorescently labelled markers.[…] Using a type of morphology reporter, loss -of-signal activity can be used to understand developmental effects.
Cells are plated onto 96 well plates and allowed 2 hr for attachment to the substrate. At days in vitro (DIV) 5, Cytosine Arabinoside (AraC) is added to arrest glial cell growth. Chemicals are dosed and a media change is performed at DIV 7 of differentiation and is continued through DIV 12 when the experiment is terminated. Cells are fixed with […] and Hoechst Dye. Cells are stained using Millipore Mouse anti-MAP2MAB3418 (1:800) and Millipore Rabbit anti-Synaptophysinsc-1750 (1:250) primary antibodies and Alexa Fluor-488 goat anti-mouse and AlexaFluor-546 goat anti-rabbit secondary antibodies to label neuronal cell nuclei, synapses and neurites. A Cellomics ArrayScan VTi HCS Reader is used for automated image acquisition and analysis of neurite outgrowth.
With `ClC1=C(Cl)C2(Cl)C3C(Cl)C=CC3C1(Cl)C2(Cl)Cl` (configuration not stated) the outcome was “inactive”.
With `OCCOCCO` the outcome was “inactive”.
In the case of `[O-][Cl+]O`, the outcome is reported as “inactive”.
With `Nc1cc(Cl)cc(C(=O)O)c1Cl` the outcome was “inactive”.
With `COC(=O)Nc1nc2ccccc2[nH]1` the outcome was “inactive”.
With `CNC(=O)Oc1cccc2c1OC(C)(C)C2` the outcome was “inactive”.
In the case of `CC(C)(C)C(O)(CCc1ccc(Cl)cc1)Cn1cncn1` (configuration not stated), the outcome is reported as “inactive”.
In the case of `CCCCOC(=O)c1ccccc1C(=O)OCc1ccccc1`, the outcome is reported as “inactive”.
For `COP(=S)(OC)SCN1C(=O)c2ccccc2C1=O`, the outcome was “inactive”.
In the case of `CC(C)COC(=O)c1ccccc1C(=O)OCC(C)C`, the AC50 is reported as 87.9 µM (active).
With `CN(C)[C@@H]1C(=O)C(C(N)=O)=C(O)[C@@]2(O)C(=O)C3=C(O)c4c(O)cccc4[C@@](C)(O)[C@H]3C[C@@H]12` the outcome was “inactive”.
In the case of `CCC[CH2][Sn]([Cl])([CH2]CCC)[CH2]CCC`, the AC50 is reported as 0.0375 µM (active).
